Bioassay records deposited in PubChem BioAssay by Bradner/Qi Labs at DFCI.
Many of the other results were omitted from the sample, so hits are more common in it than they were.
CBX7 AlphaScr: CBX7 chromodomain binding inhibitors, primary screen, biochemical, AlphaScreen; Chromobox protein homolog 7 (Homo sapiens), O95931; AlphaScreen His6-CBX7 / biotin-H3K27me3 peptide binding; hits give low values; normalised signal (fraction of DMSO) (test concentration not listed); 1.1% of 66,000 active; in the data active = normalised signal below about 0.5
Target sequence (O95931 whole entry, looked up): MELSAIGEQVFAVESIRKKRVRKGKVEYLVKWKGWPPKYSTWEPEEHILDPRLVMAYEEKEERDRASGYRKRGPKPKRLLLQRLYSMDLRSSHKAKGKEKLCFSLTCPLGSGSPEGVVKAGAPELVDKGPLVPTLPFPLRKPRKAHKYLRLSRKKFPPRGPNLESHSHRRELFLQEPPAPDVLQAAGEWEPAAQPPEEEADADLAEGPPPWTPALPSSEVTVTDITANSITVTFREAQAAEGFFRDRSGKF
Each line names hits and unclear results; the compound was inactive in the other large screens.

COc1ccc(CCn2c(=O)[nH]c3ncccc3c2=O)cc1OC	none
COc1ccccc1CNC(=O)CNS(=O)(=O)c1ccc2c(c1)CCN2C(C)=O	none
COCCNC(=O)c1cn(CC(C)C)c(=O)c2c1c1ccccc1n2C	none
O=C1CN(C(=O)CC2CCCCC2)C(c2ccc(F)cc2)c2cc(Cl)ccc2N1 (stereo unspecified)	none
COCCN(CCOC)S(=O)(=O)c1ccc(C(=O)Nc2nnc(C)o2)cc1	CBX7 AlphaScr 0.0057
COc1ccc(OC)c(NC(=O)c2c(NCc3cccs3)sc3c2CCCC3)c1	none
CC1CCCCN1S(=O)(=O)c1ccc(C(=O)Nc2ccc(-c3nc4ccccc4[nH]3)cc2)cc1 (stereo unspecified)	none
O=C(CSc1nnc(Cc2cc(=O)[nH]c(=O)[nH]2)n1-c1ccccc1)Nc1nccs1	none
CCOc1cc2c(cc1OCC)C1C(C(=O)Nc3ccccc3CC)c3ccccc3C(=O)N1CC2 (stereo unspecified)	none
Clc1ccc(Nc2nc(-c3ccccc3)c3cc(Br)ccc3n2)cc1	none
COc1ccc(-c2nnc(NC(=O)c3ccc(S(=O)(=O)N4CC(C)CC(C)C4)cc3)o2)cc1 (stereo unspecified)	none
O=C(Nc1nnc(-c2cccs2)o1)c1ccc(S(=O)(=O)N2CCCC2)cc1	CBX7 AlphaScr 0.13
CCC1CCCCN1S(=O)(=O)c1ccc(C(=O)Nc2nnc(-c3ccccc3Cl)o2)cc1 (stereo unspecified)	CBX7 AlphaScr 0.055
COc1cccc(OCC(O)CN2CCC(C)CC2)c1 (stereo unspecified)	none
COc1ccc(C2OCC3(CO)C(C)C=C(C)C2C3C)cc1 (stereo unspecified)	none
COc1ccc(N2C(=O)C3C4C=CC(C4=C4CCCC4)C3C2=O)cc1 (stereo unspecified)	none
CCOc1ccc(CCNC(=O)CC2Oc3ccccc3NC2=O)cc1 (stereo unspecified)	none
CCOC(=O)N1CCc2c(sc(NCc3ccccn3)c2C(=O)Nc2ccccc2OCC)C1	none
Cc1oc(-c2ccc(Cl)cc2)nc1CSCC(=O)NC1CC1	none
CCOc1ccc(C2CC(=O)c3c([nH]c(C(=O)OCCc4ccccc4)c3C)C2)cc1 (stereo unspecified)	none
CCOC(=O)c1cnc2ccc(OCC)cc2c1Nc1ccc2c(c1)OCCO2	none
O=C(CNC1CCCCC1)Nc1c2c(nc3c1CCC3)CCCC2	CBX7 AlphaScr 0.344
CCOc1ccc(C(=O)Nc2ccc3nc(N4CCN(c5ncccn5)CC4)cc(C)c3c2)cc1	none
Cc1cc(Cl)ccc1OCC(=O)Nc1ccc(-c2nc3cc(C(C)C)ccc3o2)cc1	none
O=C(Nc1nc(-c2ccncc2)cs1)c1ccc(S(=O)(=O)N2CCCc3ccccc32)cc1	none
COc1ccc(-c2c(C)nn3c(NCc4ccc(F)cc4)cc(C)nc23)cc1OC	none
Cc1onc(-c2ccccc2Cl)c1C(=O)Nc1ccccc1F	none
Cc1ccc2nc(-c3ccccc3)c(Nc3ccc4c(c3)OCCO4)n2c1	none
COc1ccc(OC)c(NC(=O)c2c(NCc3ccc(N(C)C)cc3)sc3c2CCCC3)c1	CBX7 AlphaScr 0.48
CC(C)c1ccc(C2c3c(-c4ccccc4)n[nH]c3C(=O)N2c2ccccc2)cc1 (stereo unspecified)	none
Cc1ccc2c(c1)c1c(n2CC(O)CNc2ccc(C)c(C)c2)CCCC1 (stereo unspecified)	none
COCCNC(=O)C1CCN(Cc2nc(-c3ccccc3F)oc2C)CC1	none
COc1cccc(-c2nc(-c3cccs3)c(-c3cccs3)[nH]2)c1	none
Cc1ccc(Cl)cc1NC1c2ncccc2C(=O)N1Cc1ccc(F)cc1 (stereo unspecified)	none
CCOC(=O)c1cnc2ccc(OCC)cc2c1N1CCN(C)CC1	none
Cc1cc(C)c2oc(-c3ccc(NC(=O)c4ccc(-c5ccc(Cl)cc5)o4)cc3)nc2c1	none
CCOc1ccc(CNc2ccc3c(c2)ncn3C)cc1	none
Cc1ccc(-c2nc3ncccn3c2Nc2c(C)cccc2C)cc1	none
Cc1ccn2c(Nc3ccc4c(c3)OCCO4)c(-c3cccs3)nc2c1	none
CCOC(=O)c1cnc2ccc(OC)cc2c1Nc1ccc(OC)cc1	none
Cc1nnc(NC(=O)c2ccc(S(=O)(=O)N3CCCC3)cc2)o1	CBX7 AlphaScr 0.024
CCN(CC)S(=O)(=O)c1ccc(C(=O)Nc2nnc(C)o2)cc1	CBX7 AlphaScr 0.084
Fc1ccc(Nc2nc(-c3ccc(Cl)cc3)cs2)cc1	none
COc1ccc(-c2cc(C(=O)NCCCN3CCCCCC3)c3cc(C(C)C)ccc3n2)cc1	none
CCc1nnc(NC(=O)c2ccc(S(=O)(=O)N3CCc4ccccc4C3)cc2)o1	none
Cc1ccc(-c2csc(Nc3ccc(F)cc3)n2)cc1	none
COc1cc(/C=C/c2cc(C(F)(F)F)[nH]c(=O)n2)ccc1OCc1ccc(Cl)cc1Cl	CBX7 AlphaScr 0.26
Cc1cc(NC(=O)CCNS(=O)(=O)c2ccc3c(c2)CCC(=O)N3)no1	none
COc1ccccc1-c1nc(-c2ccc(C)cc2)no1	none
COc1ccc(NC(=O)C2CCN(S(=O)(=O)c3cnc[nH]3)CC2)cc1OC	none
CCCCN(CCCC)S(=O)(=O)c1ccc(C(=O)Nc2ccccc2-c2nc3ccccc3[nH]2)cc1	none
Cc1cccc(C)c1Nc1c(-c2ccccn2)nc2ccccn12	CBX7 AlphaScr 0.234
O=C(CC1CCCCC1)Nc1c2c(nn1-c1ccc(Cl)cc1)CSC2	none
Cc1oc(-c2cccc(F)c2)nc1CSCC(=O)Nc1cccnc1Cl	none
Cc1ccccc1C(=O)Nc1sc2c(c1C(=O)N1CCN(C)CC1)CCC(C)C2 (stereo unspecified)	none
CCCCSCCCNC(=O)CN1CCN(Cc2ccc(C)cc2)C1=O	none
CCOc1ccc(NCC(O)Cn2c(C)c(C)c3ccccc32)cc1 (stereo unspecified)	CBX7 AlphaScr 0.43
O=C(C1CCCN(Cc2cccnc2)C1)N1CCCCCC1 (stereo unspecified)	none
CCOC(=O)c1cnc2c(C)cc(C)cc2c1Nc1ccc(F)cc1	none
CC(=O)NCCNC(=O)CCc1nc2sc3c(c2c(=O)[nH]1)CCCC3	none
CCCCCn1c(=N)n(CC(O)COc2ccc(C)cc2)c2ccccc21 (stereo unspecified)	none
CCn1cnc2cc(NCc3ccc(C)cc3)ccc21	none
COc1ccccc1Nc1nc(-c2sc(N)nc2C)cs1	CBX7 AlphaScr 0.37
Cc1ccc(NC2c3ccccc3C(=O)N2Cc2ccccc2)cc1 (stereo unspecified)	none
Cc1cccc2nc(-c3ccccn3)c(Nc3ccc(F)cc3)n12	CBX7 AlphaScr 0.0586
CCOC(=O)c1cnc2c(OC)cccc2c1N1CCC(Cc2ccccc2)CC1	CBX7 AlphaScr 0.42
COc1ccc(C2NCCc3c2[nH]c2ccccc32)cc1CSc1nc2ccccc2[nH]1 (stereo unspecified)	none
Cc1cccc2nc(-c3ccsc3)c(Nc3ccc(C(C)C)cc3)n12	none
Fc1ccc(-c2nc(-c3ccccc3)c(-c3cccs3)[nH]2)cc1	none
O=C(Nc1ccc(F)cc1)C(Cc1ccccc1)NS(=O)(=O)c1cccc2cccnc12 (stereo unspecified)	none
Cc1[nH]nc(-c2ccc(O)c(C)c2O)c1Oc1ccccc1	none
Cc1ccc(C(C)C)c(OCC(=O)Nc2cccc(-c3nc4ncccc4o3)c2C)c1	none
CCOC(=O)c1cnc2ccc(OCC)cc2c1Nc1ccc(CC)cc1	none
COc1ccc(-c2[nH]c(-c3ccccc3)nc2SCC(=O)Nc2ccccc2)cc1	none
